This passage reports composite z-score results from PubChem BioAssay.

Molecules are shown by their SMILES. A number with no mark means an inactive call.

Dihydroorotate dehydrogenase (quinone), mitochondrial (Plasmodium falciparum (isolate 3D7)), sequence (Q08210 whole entry, looked up): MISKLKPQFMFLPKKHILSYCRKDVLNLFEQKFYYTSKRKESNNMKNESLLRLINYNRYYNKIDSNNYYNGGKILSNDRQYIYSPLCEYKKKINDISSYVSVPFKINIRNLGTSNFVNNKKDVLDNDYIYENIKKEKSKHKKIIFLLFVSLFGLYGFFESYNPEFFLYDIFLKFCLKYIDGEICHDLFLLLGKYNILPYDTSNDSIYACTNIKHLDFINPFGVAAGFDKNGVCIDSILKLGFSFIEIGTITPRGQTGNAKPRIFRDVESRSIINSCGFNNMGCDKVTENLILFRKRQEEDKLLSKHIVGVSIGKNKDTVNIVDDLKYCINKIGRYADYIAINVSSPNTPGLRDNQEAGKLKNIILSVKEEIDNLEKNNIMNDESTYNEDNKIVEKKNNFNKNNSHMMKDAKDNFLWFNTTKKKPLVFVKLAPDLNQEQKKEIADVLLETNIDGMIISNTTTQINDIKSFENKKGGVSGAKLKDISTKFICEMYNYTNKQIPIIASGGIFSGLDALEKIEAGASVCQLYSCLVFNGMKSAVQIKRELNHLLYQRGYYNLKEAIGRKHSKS

The assay concerns the target Dihydroorotate dehydrogenase (quinone), mitochondrial (Plasmodium falciparum (isolate 3D7)) (UniProt Q08210). As to the kind of experiment: PfDHODH enzyme inhibitors, primary screen, biochemical, C-terminal His tag, absorbance 600 nm (AID 1175).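 Also: recombinant parasite enzyme with a five histidine tag at its C terminus; test concentration not given here.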 The note with it: DCIP absorbance 600 nm, higher = more signal, called active from +8 up or from −8 down.
In the case of `CC=CC1=C(CO)[C@H](O)[C@H]2O[C@H]2[C@H]1O`, the composite z-score is 0.439.
For the molecule `COCCNC(=O)OCC1CCCC2(CC(OC(=O)NCCc3ccc(F)cc3)CC(CCC(=O)N[C@@H](C)C(=O)OC)O2)O1` (stereo partly specified), the composite z-score is -0.0746.
The result for `CC(C)[C@H](NC(=O)OC(C)(C)C)[C@@H](O)CC(=O)OC(C)(C)C` reads 0.0945; that for `CCc1cc2c(nc1CC)CCN(CCC(C)=NOC[C@@H](O)COCc1ccco1)C2`, -0.127; that for `CCOC(=O)[C@H](Cc1ccccc1)NC(=O)CCC1CC(OC(=O)NCc2ccc3c(c2)OCO3)CC2(CCCC(COC(=O)NCc3ccccc3)O2)O1` (stereo partly specified), 0.208.
With `C=CCOC(=O)[C@H]1[C@@H]2C(=O)O[C@@H](c3ccccc3)[C@@H](c3ccccc3)N2[C@@H](c2ccc(OCCOC(=O)[C@H]3C[C@H]4C(=O)N[C@@H](Cc5ccccc5)C(=O)N4[C@H]3c3ccc(O)cc3)cc2)[C@]12C(=O)Nc1ccccc12`, the composite z-score is -0.869.
The result for `C=CC[C@@H]1C=C[C@H](ON=C2c3cc(OC)ccc3O[C@H](c3cccc(OC)c3)[C@H]2O)[C@@H](CO)O1` reads -0.726.
With `CC(C)(C)N1C(=O)[C@H]2[C@H]3[C@H](O)[C@H](O)CC(=NO[C@@H]4O[C@H](CO)[C@@H](O)[C@H](O)[C@H]4O)[C@@H]3CC[C@H]2C1=O`, the composite z-score is 0.0902.
Turning to `CC(C)=NOCc1cccc(-c2cc(-c3ccccc3)no2)c1`, the composite z-score was -0.502.
For `C[C@H]1CC[C@@H](C(=O)O)N[C@@H]1c1ccc(C#CCN(C)C)cc1`, the composite z-score is 0.666.
The same measure for `CO[C@H]1COC(=O)[C@H](C)NC(=O)[C@@H](C)COC(=O)CC=C[C@@H]1C`: -0.0114; for `COC(=O)CC=C[C@H](C)[C@H](CO)NS(=O)(=O)c1ccc(C)cc1`: 0.0702; for `Cc1cc2c(nc1C)CCCN2CC(C)ON=C1[C@H]2CCn3c(=O)n(-c4ccccc4)c(=O)n3[C@H]2[C@H](O)[C@@H]2O[C@H]12` (stereo partly specified): -0.153.
The same measure for `CC(C)OC(=O)C=C1C[C@@H](c2ccc(C#N)cc2)O[C@@H](c2ccc(C#N)cc2)O1`: 0.382; for `CO[C@H]1COC(=O)[C@H](C)COC(=O)CC=C[C@@H](C)[C@H](OC)COC(=O)CC=C[C@@H]1C`: -0.365.
The result for `CC(CCN1CCc2nc(-c3ccccc3)c(-c3ccccc3)cc2C1)=NO[C@@H](C)c1cn([C@H](CO)Cc2ccccc2)nn1` reads -1.81; that for `COc1ccc([Si](C)(C)[C@@H]2[C@@H](CC(=O)N3CCC[C@H]3CO)O[C@]3(C(=O)N(Cc4cccc(N5CCC5=O)c4)c4ccccc43)[C@H]2C)cc1`, -3.15.
With `COc1ccccc1CN1C(=O)c2ccccc2[C@@H](C(=O)NCC(F)(F)F)[C@@H]1c1ccc(CO)cc1`, the composite z-score is 0.338.
As to `[N-]=[N+]=NCc1ccccc1[C@@H]1OC(c2ccc(OCCCO)cc2)=N[C@]1(Cc1ccccc1)C(=O)N1CCOCC1`, the composite z-score is -0.0859.
For the molecule `CC(C)(C)OC(=O)CC[C@]1(C(=O)NCc2ccccc2)N=C(c2ccc(OCCCO)cc2)O[C@H]1c1ccccc1`, the composite z-score is 0.218.
The same measure for `CC1CC/C=C\[C@H]2OC34C=CCN(Cn5nnc6ccccc65)C(=O)[C@H]3N(CCO)C(=O)[C@@H]4C2C(=O)O1` (stereo partly specified): -0.895; for `CCOC(=O)CCN1C(=O)[C@H]2[C@H]3[C@H](O)C=CC(=O)[C@@H]3CC[C@H]2C1=O`: 0.231; for `O=C1C[C@@H](O)[C@@H](O)[C@@H]2[C@@H]3C(=O)N(Cc4ccc5c(c4)OCO5)C(=O)[C@@H]3CC[C@@H]12`: 0.745.
Regarding `CCN1C(=O)[C@H]2[C@H]3[C@H](O)[C@H](O)CC(=NO[C@@H]4O[C@H](CO)[C@@H](O)[C@H](O)[C@H]4O)[C@@H]3CC[C@H]2C1=O`, the composite z-score was -0.794.
The result for `C#CCCCON=C1C[C@@H](O)[C@@H](O)[C@@H]2[C@@H]3C(=O)N(Cc4ccccc4)C(=O)[C@@H]3CC[C@H]12` reads -0.794.
The result for `C[C@@H](c1ccccc1)N1C(=O)[C@H]2[C@H]3[C@H](O)[C@H](O)CC(=NNC(=O)OCc4ccccc4)[C@H]3CC[C@H]2C1=O` reads 0.749; that for `COC(=O)[C@H](C)NC(=O)CCC1CC(OC(=O)NCc2cccc3ccccc23)CC2(CCCC(COC(=O)NCCc3ccc(Cl)cc3)O2)O1` (stereo partly specified), -0.473; that for `CCc1cc2c(nc1CC)CCN(CCC(C)=NOC(C)CN1CCCc3nc(C)c(C)cc31)C2` (stereo unspecified), 0.244.
The same measure for `COC(=O)[C@@]1(Cc2ccc(OC)cc2)[C@H]2c3cc(C(=O)N4CCCC4)n(Cc4cc(F)c(F)c(F)c4)c3C[C@H]2CN1C(=O)c1ccccc1`: 0.13; for `CN1C(=O)C2C=CC(C(O)c3ccc(Br)cc3)N(N(c3ccccc3)c3ccccc3)C2C1=O` (stereo unspecified): 1.02.
For `CCOC(=O)NN=C1C[C@@H](O)[C@@H](O)[C@@H]2[C@@H]3C(=O)N(CC)C(=O)[C@@H]3CC[C@@H]12`, the composite z-score was -0.538.
The same measure for `O=C(CS)NCCCCCNC(=O)[C@@H]1C[C@@H]2C(=O)N[C@@H](Cc3ccccc3)C(=O)N2[C@@H]1c1ccc(O)cc1`: 0.0126.
The same measure for `C=CC[C@]1(C(=O)NCc2ccccc2)N=C(c2ccc(OCCCO)cc2)O[C@H]1c1ccccc1`: -0.649; for `O=C1[C@H]2[C@H]3[C@H](O)[C@H](O)CC(=NOCc4ccccc4)[C@H]3CC[C@H]2C(=O)N1c1cccc(Oc2ccccc2)c1`: -0.278.
The result for `COC(=O)CC=C[C@@H](C)[C@H](OC)c1ccccc1Br` reads -2.6.
Take `CCN1C(=O)[C@H]2[C@H]3[C@H](O)C=CC(=O)[C@@H]3CC[C@H]2C1=O`: the composite z-score was -0.28.
